High-throughput results from PubChem BioAssay.
Sampled rows, rich in hits. Any-hit rate of the full collection: about 2.6%.
eIF4H inh: inhibitors of RNA binding by human eIF4H | eIF4H fluorescence polarization binding assay | inhibition, % at 35 µM | actives 0.94% (n = 290,000) | Q15056;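 also: calls also rest on retests at 20 µM and on dose response follow-up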
A3G deaminase: inhibitors of human APOBEC3G DNA deaminase; actives 0.28% (n = 330,000); Q9HC16; inhibition, % at 20 µM; AID 493012; recombinant A3G, ssDNA deamination FAM/TAMRA fluorescence;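 active = inhibition of at least 40% at 20 µM, with no more than 30% in the related APOBEC3A deaminase screen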;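 also: plate controls were DMSO wells with A3G for no effect and wells lacking A3G enzyme for full effect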
PABP1 MLLE inh: blocks PAM2 peptide binding to the PABP1 MLLE domain. P11940. GST-MLLE / FITC-PAM2 fluorescence polarization. inhibition, % at 20 µM. actives 0.36% (n = 360,000); in the data active = inhibition above about 35%, passing the limit was not always enough;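 also: plate controls were DMSO wells with GST-MLLE for no effect and wells lacking GST-MLLE protein for full effect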
A3A deaminase: human APOBEC3A DNA deaminase inhibition; P31941; recombinant A3A, FAM/TAMRA ssDNA deamination fluorescence; inhibition, % at 20 µM; actives 0.41% (n = 330,000);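 active = at least 40% inhibition at 20 µM here, with at most 30% in a related deaminase screen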;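 also: plate controls were A3A with DMSO for no effect and wells lacking A3A enzyme for full effect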
Target sequence (P31941 whole entry, looked up): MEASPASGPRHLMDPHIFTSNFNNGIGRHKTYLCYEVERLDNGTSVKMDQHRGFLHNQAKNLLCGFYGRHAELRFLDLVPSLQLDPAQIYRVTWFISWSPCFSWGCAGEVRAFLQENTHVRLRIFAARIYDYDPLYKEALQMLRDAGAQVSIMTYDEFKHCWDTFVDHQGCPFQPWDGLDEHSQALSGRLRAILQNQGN
PABP polyA inh: blocks human PABP binding to poly(A) RNA; P11940; fluorescence polarization; calls only at 35 µM; actives 1% (n = 290,000);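 also: calls also rest on retests at 20 µM and on dose response follow-up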
PHOSPHO1 inh: blocks human PHOSPHO1 phosphatase activity; Q8TCT1; recombinant PHOSPHO1, absorbance phosphatase assay; inhibition, % at 13.3 µM; actives 1.1% (n = 290,000); AID 1565; in the data active = inhibition above about 60%
A3G conf: APOBEC3G (human) deaminase inhibition, confirmed | shares compounds with A3G deaminase | actives 72% (n = 890) | inhibition, % at 20 µM | AID 493152 | recombinant A3G ssDNA deaminase, UDG/FAM-TAMRA fluorescence;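 active = inhibition reaching a set limit in any replicate at 20 µM, the limit being 80% of the first screen's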
UDG ctr A3G: counter-screen for APOBEC3G inhibitors: E. coli UDG; 710 tested, under 10 active; shares compounds with A3G deaminase; UDG counterscreen, FAM/TAMRA oligo fluorescence; inhibition, % at 20 µM;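 active = compounds giving 40% or more inhibition at 20 µM in any one of the three replicates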;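 also: plate controls were DMSO wells with UDG and oligo for no effect and DMSO wells lacking both for full effect; inhibitors lower the FAM signal released by uracil excision and alkaline cleavage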
An asterisk follows results filed as active; i = inactive; ? = inconclusive; . = not tested or not shown; + = active, no number. Unless noted, no rule for the calls is given here.

SMILES	eIF4H inh	A3G deaminase	PABP1 MLLE inh	A3A deaminase	PABP polyA inh	PHOSPHO1 inh	A3G conf	UDG ctr A3G
CCOC(=O)CSc1n[nH]c(=S)s1	1	87*	-49	-2	i	60*	72*	-1
COC(=O)c1ccccc1NC(=O)CCS(=O)(=O)c1ccc(Br)s1	-5	-2	14	-1	i	-4	.	.
C[C@H]1c2cccc(O)c2C(=O)C2C(=O)C3(O)C(=O)C(C(N)=O)C(=O)[C@@H](N(C)C)[C@@H]3[C@@H](O)[C@@H]21 (some centres undefined)	.	-1	10	2	.	.	.	.
Cc1ccc(NC(=O)CN(C)C(=O)c2cn(Cc3ccccc3)nc2-c2cccnc2)cc1	.	-1	1	1	.	.	.	.
COc1ccc(C(=O)NC23CC4CC(CC(C4)C2)C3)cc1OC	-5	-1	2	-3	i	3	.	.
CN(Cc1ccccc1)C(=O)CSc1n[nH]c(N)n1	-1	-4	-6	0	i	31	.	.
COc1ccc(S(=O)(=O)N2CCCCCC2)cc1C(=O)NCc1cccs1	.	-5	-16	4	.	.	.	.
COC(=O)CSc1nc(N)c2c3c(sc2n1)C(c1ccccc1)SC(c1ccccc1)C3 (centres undefined)	14	43*	-58	-1	i	-15	4	2
COc1ccc(/C=C/C(=O)NNc2c(F)c(F)cc(F)c2F)cc1OC	-15	60*	-8	0	i	17	4	-4
CCCOc1ccc(C(=O)NNC(=S)NC(=O)CC)cc1	17	48*	-5	-1	i	38	6	-2
CN1CCN(C(=O)/C(=C\c2cccs2)NC(=O)c2ccco2)CC1	-11	-3	-8	2	i	-12	.	.
CCn1c(N)c(C(=O)NCC2CCCO2)sc1=S (centres undefined)	2	40*	24	-13	i	100*	67*	1
O=S(=O)(Nc1ccccc1F)c1cccc(NC(=S)NCCN2CCOCC2)c1	.	71*	5	-2	.	.	80*	-5
CCC1=NNc2cccc3c(OC)ccc1c23	?	60*	.	2	?	36	73*	.
COc1ccc(C(=O)C[n+]2cccc3cc(OC)ccc32)cc1	72	-13	-12	1	i	-9	.	.
Nc1nc(-c2cccc(Br)c2)cs1	-7	-7	28	2	i	26	.	.
CCS(=O)(=O)c1ccc2oc(Nc3ccc(C(C)C)cc3)nc2c1	-3	68*	36	1	i	82*	78*	2
O=C1CC(N2CCN(S(=O)(=O)c3ccc([N+](=O)[O-])cc3)CC2)C(=O)N1c1ccccc1F (centres undefined)	.	-7	17	-5	.	.	.	.
c1ccc2c(c1)OCC(c1nnc3sc(-c4ccc5c(c4)OCO5)nn13)O2 (centres undefined)	0	57*	25	-2	i	84*	48*	-3
CCOC(=O)c1sc(=S)n(-c2cc(OC)ccc2OC)c1N	-7	60*	14	3	i	45	27	.
Cc1cc(C(=O)CSc2nnc(Cc3ccccc3)o2)c(C)n1Cc1ccc2c(c1)OCO2	10	0	-38	-4	i	10	.	.
CCN(CC)S(=O)(=O)c1ccc(N2CCN(c3cccc(OC)c3)CC2)c([N+](=O)[O-])c1	0	-4	-4	2	i	18	.	.
COc1ccc(NC(=O)N(C)C[C@H]2Oc3ccc(NC(=O)CCN4CCOCC4)cc3C(=O)N([C@@H](C)CO)C[C@H]2C)cc1	.	-6	5	-6	.	.	.	.
Nn1c(-c2cccc(Br)c2)n[nH]c1=S	-6	59*	-16	-19	i	96*	80*	-4
COCC(=O)Oc1c(S(=O)(=O)c2ccccc2)c(C)nn1C(C)(C)C	-2	93*	5	1	i	9	0	.
SMILES	eIF4H inh	A3G deaminase	PABP1 MLLE inh	A3A deaminase	PABP polyA inh	PHOSPHO1 inh	A3G conf	UDG ctr A3G
O=C(CCCn1c(=S)[nH]c2cc3c(cc2c1=O)OCO3)NCc1ccco1	-1	-8	-41	2	i	-151	.	.
CCN(CC(=O)Nc1ccc(NC(C)=O)cc1)C(=O)COc1ccccc1Cc1ccccc1	-1	-5	-17	4	i	22	.	.
Cc1nc2scc(-c3ccccc3)c2c(=O)n1N=C1C=CC(=O)C=C1	71*	65*	.	-1	+	1	93*	2
O=C(Cc1ccccc1)NNC(=S)NC(=O)c1cccnc1	-11	43*	23	-4	i	15	14	1
CCOC(=O)N1CCN(C(=O)CSc2ccc3nnc(-c4ccncc4)n3n2)CC1	14	-6	19	-2	i	-5	.	.
Cc1ccc(CC(=S)N2CCOCC2)cc1	-10	14	13	-3	i	36	.	.
CCO/C([O-])=N/c1sn[n+](C)c1C	-3	-10	-4	-4	i	20	.	.
CC(NC(N)=O)C(=O)OCC(=O)c1ccc(-c2ccccc2)cc1 (centres undefined)	5	-5	-6	0	i	12	.	.
Cc1cc(C)c(C#N)c(=N)o1	10	58*	38	-2	i	35	90*	-2
Cc1cc(=O)n2nc(-c3ccccc3)sc2c1C#N	2	55*	25	-3	i	5	69*	3
Cc1cccc(-c2n[nH]c(=S)n2/N=C/c2ccco2)c1	-15	47*	-30	-7	i	-1	79*	3
Cc1ccc(C(c2nnnn2CS(=O)(=O)c2ccc(C)cc2)N2CCN(c3ncccn3)CC2)cc1 (centres undefined)	-4	71*	1	1	i	-1	2	.
O=C(CCN1C(=O)/C(=C/c2ccc(Cl)cc2)SC1=S)Nc1ccc(C(=O)O)cc1	3	40*	18	-4	i	.	-5	-3
COc1cccc(C(=O)NCc2n[nH]c(=S)n2-c2cccc(C)c2)c1	-2	47*	4	0	i	87*	61*	-3
S=c1[nH]nc(Cc2cccs2)n1-c1ccccc1	1	57*	-4	1	i	-67	59*	-3
Cc1ccc(S(=O)(=O)Oc2cccc([N+](=O)[O-])c2)cc1	.	.	11	.	.	.	.	.
COC(=O)CCC(=O)NNC(=O)Cc1ccccc1	7	0	4	3	i	49	.	.
COc1cccc(/C=N/n2c(-c3cc(C)[nH]n3)n[nH]c2=S)c1	-1	49*	-26	-3	i	-61	83*	-2
CCOc1ccc(-c2c(C(=O)N/N=C(\C)c3ccco3)nnn2-c2nonc2N)cc1	-7	-5	-4	-1	i	20	.	.
O=C(O)c1cccc(Nc2cc(Cl)c3nonc3c2[N+](=O)[O-])c1	-1	-1	36	1	i	16	.	.
O=c1c2ccccc2sn1-c1ccc(S(=O)(=O)N2CCCCC2)cc1	.	64*	11	-2	.	.	65*	2
NS(=O)(=O)c1ccc(-c2ccc(/C=N/NC(=O)c3ccc([N+](=O)[O-])cc3)o2)cc1	10	3	-5	-7	i	49	.	.
